# Compound activity: PubChem BioAssay, National Center for Advancing Translational Sciences (NCATS)
# A selection: hits, their analogues and other compounds. The true share with any hit is near 8.7%.
# JMJD2A Tudor: JMJD2A Tudor domain (human) inhibition. actives 4.4% (n = 390,000). AlphaScreen JMJD2A-Tudor / H3K4me3 peptide binding. Potency, µM (titrated, usually from 114 µM), hits mostly inhibitors; further: nearly all actives have a fitted effect of over 50% in size
# Target sequence (O75164 whole entry, looked up, the tested form may be a part): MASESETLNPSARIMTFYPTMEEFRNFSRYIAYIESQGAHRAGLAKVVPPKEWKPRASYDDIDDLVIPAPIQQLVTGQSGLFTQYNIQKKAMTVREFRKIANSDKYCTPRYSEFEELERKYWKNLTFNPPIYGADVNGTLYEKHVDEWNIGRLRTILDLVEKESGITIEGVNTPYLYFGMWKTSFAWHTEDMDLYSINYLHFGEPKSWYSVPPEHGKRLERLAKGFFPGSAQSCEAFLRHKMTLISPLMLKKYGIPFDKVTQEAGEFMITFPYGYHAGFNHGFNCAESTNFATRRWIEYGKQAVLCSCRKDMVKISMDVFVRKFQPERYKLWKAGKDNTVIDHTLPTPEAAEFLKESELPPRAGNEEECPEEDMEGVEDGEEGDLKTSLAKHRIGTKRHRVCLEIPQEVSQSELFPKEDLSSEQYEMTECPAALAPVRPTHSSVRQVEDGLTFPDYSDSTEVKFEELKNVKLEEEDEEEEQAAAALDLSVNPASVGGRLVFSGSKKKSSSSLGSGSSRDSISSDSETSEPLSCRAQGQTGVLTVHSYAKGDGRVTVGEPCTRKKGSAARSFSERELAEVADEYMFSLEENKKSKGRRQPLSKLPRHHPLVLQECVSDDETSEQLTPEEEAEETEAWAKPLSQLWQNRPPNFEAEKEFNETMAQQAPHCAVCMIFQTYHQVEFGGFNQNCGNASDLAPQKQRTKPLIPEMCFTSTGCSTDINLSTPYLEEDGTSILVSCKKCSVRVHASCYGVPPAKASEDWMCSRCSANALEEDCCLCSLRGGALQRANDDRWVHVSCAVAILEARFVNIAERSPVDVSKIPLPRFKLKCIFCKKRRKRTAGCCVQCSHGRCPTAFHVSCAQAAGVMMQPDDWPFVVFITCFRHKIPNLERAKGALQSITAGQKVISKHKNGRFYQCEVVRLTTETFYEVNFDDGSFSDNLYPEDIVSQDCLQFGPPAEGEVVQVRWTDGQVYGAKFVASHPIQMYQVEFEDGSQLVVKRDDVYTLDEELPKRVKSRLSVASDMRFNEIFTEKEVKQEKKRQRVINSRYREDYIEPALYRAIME
# G9a inh: G9a (human) methyltransferase inhibition; Q96KQ7; G9a H3K9 monomethylation, AlphaScreen, 2 h; Potency, µM (series often up to 102 µM), usual class: inhibitors; actives 8.8% (n = 350,000); AID 504332; further: nearly all actives have a fitted effect of over 75% in size
#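 Quantitative HTS format: methyltransferase activity on a biotin-tagged H3K9 peptide is measured by AlphaScreen, using a rabbit anti-monomethyl-H3K9 antibody with streptavidin donor and anti-IgG acceptor beads. Final levels are 20 nM enzyme, 500 nM peptide, 20 uM SAM; 2 h RT.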
# HP1b binding inh: HP1-beta chromodomain-methylated histone interaction inhibition; P83916; AlphaScreen HP1-beta / biotin-H3K9me3 peptide binding; Potency, µM (highest dose often 114 µM), actives largely listed as inhibitors; actives 0.56% (n = 390,000); AID 540317; further: nearly all actives have a fitted effect of over 70% in size
#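 Compound inhibition of the preformed complex between 50 nM HP1-beta and 50 nM biotinylated H3K9me3 peptide was read by AlphaScreen. Buffer was PBS pH 7.4 with 0.01% Tween-20. Incubations ran 30 min at room temperature, with 10 ug/mL donor/acceptor beads.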
# BAZ2B inh: blocks human BAZ2B. Q9UIF8. AlphaScreen BAZ2B-H3K14Ac peptide displacement. Potency, µM (doses to about 114 µM), hits mostly inhibitors. actives 4.4% (n = 360,000). AID 504333; further: nearly all actives have a fitted effect of over 60% in size
#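 In this displacement format the biotinylated H3(5-23) peptide acetylated at Lys14 serves as ligand at 50 nM, with BAZ2B at 50 nM in PBS pH 7.4 containing 0.01% Tween-20. Donor and acceptor beads are 10 ug/mL final.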
# Sfp inh: Sfp phosphopantetheinyl transferase inhibition; Biochemical Sfp PPTase activity, qHTS; Potency, µM, hits mostly inhibitors; actives 3.5% (n = 310,000);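 further: the enzyme is Sfp with the accession as filed and its product quenches rhodamine fluorescence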
#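 Fluorescence-quenching assay: 15 nM Sfp-PPTase preincubated 15 min at room temperature with compound, then 5 uM rhodamine-CoA and 12.5 uM BHQ-2-labelled YbbR peptide added. Fluorescence (ex 525/em 598 nm) read at start and after 30 min; difference gives rate.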
# ALOX12 inh: ALOX12 (human) lipoxygenase inhibition; P18054; purified 12hLO, xylenol orange hydroperoxide absorbance; Potency, µM (top dose mostly 108 µM), most hits filed as inhibitors; actives 1.1% (n = 580,000)
#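 Purified human 12hLO (150 nM final) in 25 mM Hepes, 0.01% Triton X-100, pH 7.0 was preincubated 15 min at room temperature with compound. Then 40 uM arachidonic acid was added, 30 min. Hydroperoxide was read by Fe-XO absorbance ratio 573/405 nm.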
# A number is an active result; - = inactive; ? = inconclusive; . = not tested or not shown; [ ] = dose if it differs, or a comment. The call rests on the fitted dose curve; in most records, active means well fitted curve in the direction sought with a large enough effect; inconclusive means small, poorly fitted or top-dose-only effect, or another doubt; inactive means no such curve, though single readings can be large; an effect the other way counts as inactive or inconclusive.
SMILES,JMJD2A Tudor,G9a inh,HP1b binding inh,BAZ2B inh,Sfp inh,ALOX12 inh
COc1cccc(CN2CCC(C(=O)N3CCN(Cc4ccc5c(c4)OCO5)CC3)CC2)c1,0.891µM,-,?,-,-,?
COc1ccc(C(=O)OCC(=O)c2ccc(CNC(C)=O)s2)cc1,-,10µM,-,-,.,-
CN=C1NN=C(c2cc(C)n(-c3c(C)n(C)n(-c4ccccc4)c3=O)c2C)CS1,-,?,-,-,50.1µM,-
CCC(=C(c1ccc(OC)cc1)c1ccc(OC)cc1)c1cn(CC(O)CN2CCN(C)CC2)c2ccccc12 (configuration not stated),28.2µM,39.8µM,50.1µM,44.7µM,50.1µM,?
CC1CCN(C(=O)c2nn(C)c(=O)c3ccccc23)c2ccccc2S1 (configuration not stated),.,.,.,.,.,-
S=C(NCCc1ccc(Cl)cc1)Nc1ccc(Nc2ccccc2)cc1,.,.,.,.,.,28.2µM
COC(=O)c1[nH]c2cccc(C)c2c1NC(=O)CN1CCN(C(=O)c2ccco2)CC1,-,-,-,.,-,-
O=[N+]([O-])c1ccc(S(=O)(=O)Nc2ccc(-c3ccc(N4CCOCC4)nn3)cc2)cc1,-,-[2.33 µM],-,-,.,-
COc1ccc(S(=O)(=O)NCC(=O)O)c2ccccc12,.,.,.,.,.,-
COc1ccc2[nH]cc(CCNC(=O)CCC[C@H]3NC[C@@H]4C[C@H]3CN(Cc3ccccc3)C4)c2c1,.,.,.,.,.,4µM
CN1C(=O)C(=O)/C(=C(/O)c2ccccc2)C1c1ccc(Br)cc1 (configuration not stated),-,-,-,-,-,?
Cc1ccc(C(=O)N2CCCC(Nc3ccc(C(C)C)cc3)C2)cn1 (configuration not stated),-,39.8µM,-,-,-,-
CCSC1=N/C(=C\c2ccc(-c3ccccc3[N+](=O)[O-])o2)C(=O)S1,?,-[0.501 µM],10µM,7.94µM,?,?
O=C(CSc1nc2ccc([N+](=O)[O-])cc2[nH]1)NC1CCCCC1,-,-,-,-,-,-
Cc1[nH]n(S(=O)(=O)Cc2ccccc2)c(=O)c1N=Nc1ccccc1Cl,?,50.1µM,-,.,-,?
CCn1nccc1C(=O)N1C[C@@H](Oc2ccccc2)C[C@@H]1C(=O)NC,.,.,.,.,.,-
CCCc1c(C)nc(Nc2nc(C)c3cc(C)ccc3n2)[nH]c1=O,.,.,.,.,.,-
COc1cc(CNCCO)cc(Cl)c1OCc1ccc(Cl)cc1Cl,?,-,-,?,20µM,?
CCOc1ccc(-c2nnc(SCc3nc4ccccc4o3)o2)cc1,.,.,.,.,.,-
CCCN(CC1CCOC1)S(=O)(=O)c1ccc(F)c(Cl)c1 (configuration not stated),.,.,.,.,.,-
Oc1ccc(N=Nc2n[nH]c(-c3ccccc3)n2)cc1,?,3.2µM,-,?,-,-
Cc1ccc(NC(=O)N2CC3CCCN3c3ccccc32)c(C)c1 (configuration not stated),50µM,-,?,-,.,-
Cc1cccc(COc2ccccc2C(=O)O)c1,.,.,.,.,.,-
CNC(=O)[C@@H]1CN(C(=O)c2ccc(F)cn2)C[C@H]1COC,.,.,.,.,.,-
Oc1cc(O)c(CN2CCOCC2)cc1CN1CCOCC1,79.4µM,.,70.8µM,.,.,-
Brc1ccccc1NC1C2CC3CC(C2)CC1C3 (configuration not stated),.,.,.,.,.,-
N#Cc1nc(-c2ccc(F)cc2)oc1N1CCN(c2ccccc2)CC1,.,.,.,.,.,-
O=C(NCC(c1cccs1)N1CCOCC1)c1cc(=O)c2cc(Br)ccc2o1 (configuration not stated),.,.,.,.,.,-
CC(C)NC(=O)c1ccccc1Cl,.,.,.,.,.,-
CCN(CC)c1ccc(/C=N/Nc2nc3ccccc3[nH]2)c(O)c1,50µM,?,-,40µM,-,?
